Measured values taken from the supplement of paper PMC6555819.

Columns and labels:
Test in all cases: PBM binding z-score (relative to random genomic background probes); higher = stronger binding; sequences stand for … in GC…GCGATTGACAGCGTAGAATGAAGG
[1] = test system: RARb homodimer (NR concentration 270 nM)
How it was run: (§1)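 Ligand-free nuclear receptor dimers were bound for 1 h to custom Agilent 4×180K protein-binding microarrays. Detection used antibodies against each partner (one per run). Binding z-scores rest on regression-normalized fluorescence, with random background probes as the reference.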

[2] = test system: RARg:RXRa (NR concentration 270 nM, RXRa partner concentration 90 nM)
How it was run: as §1

[3] = test system: RARg homodimer (NR concentration 270 nM)
How it was run: as §1

[4] = test system: RXRa DBDmut IVT, anti-RXR (DBD mutation: RXRa K156A/R161A, NR concentration 90 nM)
How it was run: as §1

[5] = test system: RXRa homodimer (NR concentration 180 nM)
How it was run: as §1

[6] = test system: THRa:RXRa (NR concentration 90 nM, RXRa partner concentration 90 nM)
How it was run: as §1

[7] = test system: THRa homodimer (NR concentration 90 nM)
How it was run: as §1

[8] = test system: VDR homodimer (NR concentration 270 nM)
How it was run: as §1

## AGTCAAAGTTCATCTAGTTAACGTAAGATATGCT
[1]
  PBM binding z-score: 3.73
[2]
  PBM binding z-score: 5.37
[3]
  PBM binding z-score: 5.78
[4]
  PBM binding z-score: 4.8
[5]
  PBM binding z-score: 4.19
[6]
  PBM binding z-score: 2.13
[7]
  PBM binding z-score: -0.607
[8]
  PBM binding z-score: 5.21

## TCTTGTAGATCAGCAGGTTAAGAAGGCTGGCCAA
[1]
  PBM binding z-score: 0.175
[2]
  PBM binding z-score: 0.0178
[3]
  PBM binding z-score: -0.229
[4]
  PBM binding z-score: 0.672
[5]
  PBM binding z-score: 0.428
[6]
  PBM binding z-score: 0.192
[7]
  PBM binding z-score: -0.361
[8]
  PBM binding z-score: -0.0588

## GATACAGGGTCAGCTAGAGGCCAGAGTTTGGAAA
[1]
  PBM binding z-score: 3.66
[2]
  PBM binding z-score: 6.53
[3]
  PBM binding z-score: 4.92
[4]
  PBM binding z-score: 1.38
[5]
  PBM binding z-score: 4.29
[6]
  PBM binding z-score: 3.04
[7]
  PBM binding z-score: 0.526
[8]
  PBM binding z-score: 1.17

## CCTCCAAGGTCAGAGAGGTCAGTGAATGCCGAGT
[1]
  PBM binding z-score: 5.51
[2]
  PBM binding z-score: 6.2
[3]
  PBM binding z-score: 6.87
[4]
  PBM binding z-score: 3.18
[5]
  PBM binding z-score: 5.37
[6]
  PBM binding z-score: 4.36
[7]
  PBM binding z-score: 2.59
[8]
  PBM binding z-score: 4.62

## ATCTCTAGGTAACCAAGTTCCGTGAATGCCGAAC
[1]
  PBM binding z-score: -0.23
[2]
  PBM binding z-score: 0.14
[3]
  PBM binding z-score: 0.215
[4]
  PBM binding z-score: 0.0901
[5]
  PBM binding z-score: 0.217
[6]
  PBM binding z-score: 0.694
[7]
  PBM binding z-score: 0.462
[8]
  PBM binding z-score: -0.111

## TCGTATAGGTAAATGCTAGGTGAAAGTCCGATCT
[1]
  PBM binding z-score: 0.475
[2]
  PBM binding z-score: 0.402
[3]
  PBM binding z-score: 0.0931
[4]
  PBM binding z-score: 1.07
[5]
  PBM binding z-score: 0.407
[6]
  PBM binding z-score: 1.48
[7]
  PBM binding z-score: 0.325
[8]
  PBM binding z-score: -0.0661

## ACTAGCTGGCCAAGGGTCACTCAAGATTAGTCCG
[1]
  PBM binding z-score: 3.54
[2]
  PBM binding z-score: 3.78
[3]
  PBM binding z-score: 3.54
[4]
  PBM binding z-score: 0.138
[5]
  PBM binding z-score: 3.9
[6]
  PBM binding z-score: 2.48
[7]
  PBM binding z-score: 0.0817
[8]
  PBM binding z-score: 0.917

## GCGACTGGGGCATCAGCAGGTTCCCATAACTTAA
[1]
  PBM binding z-score: 0.194
[2]
  PBM binding z-score: -0.00118
[3]
  PBM binding z-score: -0.0802
[4]
  PBM binding z-score: -0.281
[5]
  PBM binding z-score: -0.0306
[6]
  PBM binding z-score: -0.0535
[7]
  PBM binding z-score: -0.272
[8]
  PBM binding z-score: -0.434

## TAGCCTAGGTCAGTCAGGGGCCAGTATAGAAAGC
[1]
  PBM binding z-score: 2.81
[2]
  PBM binding z-score: 4.53
[3]
  PBM binding z-score: 3.75
[4]
  PBM binding z-score: -0.63
[5]
  PBM binding z-score: 1.18
[6]
  PBM binding z-score: 1.86
[7]
  PBM binding z-score: 0.122
[8]
  PBM binding z-score: 0.0513

## CAAACTAGGTCAGCGGAAGGTCAAAGTCCGCATG
[1]
  PBM binding z-score: 5.24
[2]
  PBM binding z-score: 7.66
[3]
  PBM binding z-score: 6.32
[4]
  PBM binding z-score: 1.11
[5]
  PBM binding z-score: 4.98
[6]
  PBM binding z-score: 4.05
[7]
  PBM binding z-score: 1.64
[8]
  PBM binding z-score: 2.6

## CCTAGTTGGTCAGGCGGTCACACACCGGATATGA
[1]
  PBM binding z-score: 2.12
[2]
  PBM binding z-score: 1.41
[3]
  PBM binding z-score: 1.67
[4]
  PBM binding z-score: -0.336
[5]
  PBM binding z-score: 0.344
[6]
  PBM binding z-score: 0.232
[7]
  PBM binding z-score: 0.129
[8]
  PBM binding z-score: 0.3

## TCTATTAGTTGGTTAGGGCAACCGAAACAGCGGA
[1]
  PBM binding z-score: 0.686
[2]
  PBM binding z-score: 0.47
[3]
  PBM binding z-score: 0.667
[4]
  PBM binding z-score: 0.779
[5]
  PBM binding z-score: 0.412
[6]
  PBM binding z-score: 0.638
[7]
  PBM binding z-score: 0.431
[8]
  PBM binding z-score: 0.587

## ACAGACAGGTGATGAAAGTAACTCAGGCTATCAT
[1]
  PBM binding z-score: -0.49
[2]
  PBM binding z-score: 0.123
[3]
  PBM binding z-score: 0.169
[4]
  PBM binding z-score: -0.387
[5]
  PBM binding z-score: 0.297
[6]
  PBM binding z-score: -0.0258
[7]
  PBM binding z-score: -0.579
[8]
  PBM binding z-score: -0.942

## CATACAGGGTCAGCTAGCCCAGAGTAGGGACGGC
[1]
  PBM binding z-score: 3.08
[2]
  PBM binding z-score: 4.59
[3]
  PBM binding z-score: 4.82
[4]
  PBM binding z-score: 1.69
[5]
  PBM binding z-score: 4.46
[6]
  PBM binding z-score: 2.82
[7]
  PBM binding z-score: 0.68
[8]
  PBM binding z-score: 0.999
